Results on 40 molecules are retold here after PubChem BioAssay (Tox21).

Where “and” joins values, the source holds several entries; their conditions need not be identical. Identical values can stand only once. Inconclusive results are not listed. Calls of active or inactive are those of the source. The call rests on the fitted dose curve; in most records, active means well fitted inhibition curve with a large enough effect in the repeat runs; inconclusive means weak or mixed curves; inactive means no such curve, though single readings can be large or run the other way.
On the % scale 0 is the no-effect control and ±100 the full control effect; potency means the concentration at half of the fitted maximal effect.

In this test the target is Cytochrome P450 2C19 (Homo sapiens) (UniProt P33261). The test is described as follows: Cytochrome P450 Family 2 Subfamily C Member 19 (CYP2C19) small molecule antagonists: luciferase reporter qHTS assay (AID 1671197). Further: nearly all actives have a fitted effect of over 65% in size. The settings on record: P450-Glo CYP2C19 enzyme, luciferin luminescence, 1 h; series mostly up to 115 µM; activity change, negative = inhibition: at the top concentration. From the text: National Center for Advancing Translational Sciences [NCATS]
Sequence of Cytochrome P450 2C19 (Homo sapiens) (P33261 whole entry, looked up): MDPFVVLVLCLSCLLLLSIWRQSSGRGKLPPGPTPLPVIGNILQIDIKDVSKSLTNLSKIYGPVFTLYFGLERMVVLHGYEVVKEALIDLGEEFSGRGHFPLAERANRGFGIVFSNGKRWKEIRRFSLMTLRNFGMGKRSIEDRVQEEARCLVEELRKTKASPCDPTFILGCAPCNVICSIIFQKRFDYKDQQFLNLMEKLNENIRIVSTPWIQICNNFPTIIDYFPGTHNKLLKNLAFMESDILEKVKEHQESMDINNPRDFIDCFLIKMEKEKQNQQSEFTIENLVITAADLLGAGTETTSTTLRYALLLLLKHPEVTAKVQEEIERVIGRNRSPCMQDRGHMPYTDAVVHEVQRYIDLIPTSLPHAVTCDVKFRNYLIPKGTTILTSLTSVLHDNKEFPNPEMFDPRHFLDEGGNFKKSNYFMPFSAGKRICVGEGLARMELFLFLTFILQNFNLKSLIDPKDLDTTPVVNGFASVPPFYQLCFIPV
U.S. Environmental Protection Agency [EPA]
National Institutes of Environmental Health Sciences [NIEHS]
National Toxicology Program [NTP]
U.S. Food and Drug Administration [FDA]
Cytochrome P450 (CYP) enzymes are membrane-bound hemeproteins that play a key role in metabolism of drugs and xenobiotics. Evaluation of the effect of chemicals on CYP isozymes is useful to minimize the adverse drug reactions and toxicities in drug development process. Tox21 chemicals were tested for their effect on CYP enzyme activities by using P450-Glo (TM) screening systems (Promega Corporation, Madison, WI). These systems provide a luminescent method containing proluciferin substrates and are converted to luciferin products by CYP isozymes. The luciferin products formed are detected with a luciferin detection reagent, and the amount of light produced is proportional to CYP activity. P450-Glo (TM) CYP2C19 screening system (Catalog. No. V9880) was used to detect the compounds that interfere in CYP2C19 activity. The positive control compound used for CYP2C19 assay is ketoconazole (Sigma-Aldrich, St. Louis, MO).
Tox21 Assay Protocol Summary:
Two ul of enzyme-substrate mix was dispensed into medium binding white/solid 1536-well plates (Greiner Bio-One North America Inc., Monroe, NC) using a BioRaptr Flying Reagent Dispenser (FRD, Beckman Coulter, Brea, CA). Compounds dissolved in DMSO and positive control (ketoconazole) were transferred to the assay plates at 23 nl using a Pintool station (Wako, San Diego, CA). The assay plates were incubated at room temperature for 10 min. Then 2 ul of NADPH regeneration solution was added to each well of the assay plates using an FRD and incubated at 37C for 1 h. The reaction was stopped by adding 4 ul of detection reagent using an FRD and after 20 min incubation at room temperature the luminescence signal was measured using a ViewLux plate reader (Perkin Elmer, Shelton, CT). Data were expressed as relative luminescence units.
As for `CCCCCc1ccc(Cl)cc1`, the “activity change, negative = inhibition” value is 14.2% (inactive).
As to `CCO[Si](OCC)(OCC)OCC`, the “activity change, negative = inhibition” value is -28.3% (inactive).
For `CC(C)=CCC1=C(O)c2ccccc2C(=O)C1=O`, the Potency is 28.1 µM (active).
`Cc1cc(-n2nc3ccc(Cl)cc3n2)c(O)c(C(C)(C)C)c1`: the “activity change, negative = inhibition” value is 2.76% [at 52.9 µM] (inactive).
Regarding `CCCCC(CC)COC(=O)CCCCC(=O)OCc1ccccc1` (stereo not given), the Potency is 35.6 µM (active).
As for `CCCCCCCCCCCC(=O)OCC(C)OC(=O)CCCCC(=O)O` (stereo not given), the “activity change, negative = inhibition” value is -28.7% [at 52.9 µM] (inactive).
For `CC(C)(c1cc(Br)c(OCC(Br)CBr)c(Br)c1)c1cc(Br)c(OCC(Br)CBr)c(Br)c1` (stereo not given), the “activity change, negative = inhibition” value was -13% [at 52.9 µM] (inactive).
The same measure, in the same setting: the same measure for `COC(=O)c1ccccc1C`: -0.588% (inactive); for `CC1(C)CCC[C@]2(C)[C@H]3CCO[C@]3(C)CC[C@@H]12`: 12.7% (inactive).
`O=C(O)[C@H](O)[C@@H](O)[C@H](O[C@@H]1O[C@H](CO)[C@H](O)[C@H](O)[C@H]1O)[C@H](O)CO`: the “activity change, negative = inhibition” value is 15.6% [at 52.9 µM] (inactive).
Still for that read-out and setting: under `CN1CCCCC1CCN1c2ccccc2Sc2ccc(S(C)=O)cc21` (stereo not given) stands 13% [at 52.9 µM] (inactive).
`O=C1c2ccccc2C(=O)N1SC1CCCCC1`: the Potency is 25.2 µM (active) and 39.9 µM (active).
With `CCCCOC(=O)CO`, the “activity change, negative = inhibition” value was 22.3% (inactive).
In the case of `O=c1oc2cc(O)ccc2c2oc3cc(O)ccc3c12`, the Potency is 76.4 µM (active).
Still for that read-out and setting: under `CCO[C@@H]1O[C@H](C(COCc2ccccc2)OCc2ccccc2)[C@H](OCc2ccccc2)[C@H]1O` (stereo not given in full) stands 4.9 µM (active).
In the case of `CCCCCCCCCCOC(=O)c1ccccc1C(=O)OCCCCCCCC`, the “activity change, negative = inhibition” value was -8.05% (inactive).
For the molecule `CCCc1ccc(OCC(=O)N2CCN(C(=O)COc3ccc(CCC)cc3OC)CC2)c(OC)c1`, the Potency was 3.47 µM (active).
For `Cc1cc(-c2ccc(N=Nc3cc(S(=O)(=O)O)c4ccccc4c3N)c(C)c2)ccc1N=Nc1cc(S(=O)(=O)O)c2ccccc2c1N`, the “activity change, negative = inhibition” value was 0.152% (inactive).
In the case of `COc1cc(C)ccc1O`, the Potency was 56.4 µM (active).
Take `CCCNCCC`: the “activity change, negative = inhibition” value was 18.9% (inactive).
`CCc1cccc(CC)c1NC(=O)CN(CC(=O)O)CC(=O)O`: the “activity change, negative = inhibition” value is 2.58% [at 52.9 µM] (inactive).
As for `Cc1cccc2cccnc12`, the Potency is 70.5 µM (active).
As to `CCC(CC)(CC(=O)Nc1cccc(/C=C/c2nc(C3CCC3)cs2)c1)C(=O)O`, the “activity change, negative = inhibition” value is -4.62% [at 52.9 µM] (inactive).
Regarding `c1ccsc1`, the “activity change, negative = inhibition” value is 6.79% (inactive).
As for `OCC(F)(F)F`, the Potency is 74.8 µM (active).
Take `CCOc1ccc2ccccc2c1C(=O)N[C@@H]1C(=O)N2[C@@H]1SC(C)(C)[C@@H]2C(=O)O`: the “activity change, negative = inhibition” value was 18.5% [at 52.9 µM] (inactive).
The same measure, in the same setting: the same measure for `OC[C@@H](O)[C@@H](O)CO`: 16.1% (inactive).
Turning to `CC1(C)CCC[C@]2(C)[C@H]3CC(=O)O[C@]3(C)CC[C@@H]12`, the Potency was 39.9 µM (active).
Still for that read-out and setting: the same measure for `CC(=O)[C@H]1CC[C@H]2[C@@H]3CCC4=CC(=O)CC[C@]4(C)[C@H]3CC[C@]12C`: 3.54 µM (active) and 3.99 µM (active).
`C[C@@H](O)[C@H](N)C(=O)O`: the activity change, negative = inhibition was 6.88% [at 23.6 µM] (inactive).
On to `CCC(COC(=O)CCS)(COC(=O)CCS)COC(=O)CCS`, for which the Potency was 5.64 µM (active).
With `COc1ccc2cc1Oc1ccc(cc1)C[C@H]1c3c(cc4c(c3Oc3cc5c(cc3OC)CCN(C)[C@@H]5C2)OCO4)CCN1C`, the “activity change, negative = inhibition” value was -29.9% [at 52.9 µM] (inactive).
As to `S=C([S-])NCCNC(=S)[S-].S=C([S-])NCCNC(=S)[S-].[Mn+2].[Zn+2]`, the Potency is 4.36 µM (active).
As for `CC1(C)CC(O)CC(C)(C)N1`, the “activity change, negative = inhibition” value was -0.723% (inactive).
With `c1cnccn1`, the “activity change, negative = inhibition” value is 7.58% (inactive).
Take `S=c1nccc[nH]1`: the Potency was 31.8 µM (active).
For the molecule `O=S(=O)(O)c1ccc(N=Nc2c(O)ccc3ccccc23)cc1`, the Potency was 11.2 µM (active).
With `C[Si](Cl)(c1ccccc1)c1ccccc1`, the Potency was 1.95 µM (active).
On to `OC1CCCc2ccccc21` (stereo not given), for which the “activity change, negative = inhibition” value was 4.43% (inactive).
With `CCCCCCCCCCCCCC[N+](C)(C)Cc1ccccc1`, the Potency is 64.3 µM (active) and 20 mM (active).
